Compounds without any hit were thinned out: in the full panel of roughly 79,000, 15% have a hit. Activity calls are given as the source filed them. Rule as the data show it: active = growth inhibition above about 70%; inactive = the rest.
Key:
[1] = NCI Yeast Anticancer Drug Screen. Data for the wt1 strain (AID 149);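 also: 0% = growth of vehicle-treated wt1 cultures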; details: S. cerevisiae wt1 strain (SPY 50644) growth inhibition, active compounds read high
In short: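 The wt1 strain was treated with compounds, and growth was compared with vehicle-treated cultures to give inhibition.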

[2] = NCI Yeast Anticancer Drug Screen. Data for the rad50EPP+ strain (AID 151);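 also: 0% = growth of vehicle-treated control cultures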; details: S. cerevisiae rad50 mutant strain, active compounds read high
In short: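 In this screen, rad50EPP+ yeast were exposed to compounds. Growth inhibition was scored against vehicle-treated controls.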

[3] = NCI Yeast Anticancer Drug Screen. Data for the mgt1 strain (AID 153); details: S. cerevisiae mgt1 mutant growth inhibition, active compounds read high
In short: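 mgt1 strain exposed; growth vs vehicle control recorded as inhibition.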

[4] = NCI Yeast Anticancer Drug Screen. Data for the rad50 strain (AID 155);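 also: 0% = growth of vehicle-only cultures of the same strain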; details: S. cerevisiae rad50 strain growth inhibition, active compounds read high
In short: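 Cells are treated with compound, grown, and their growth is then scored against vehicle-only cultures of the same repair-deficient yeast strain.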

[5] = NCI Yeast Anticancer Drug Screen. Data for the mec2-1 strain (AID 157); details: S. cerevisiae mec2-1 strain, active compounds read high
In short: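 Vehicle-treated cultures served as reference for growth inhibition of compound-exposed mec2-1 yeast.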

[6] = NCI Yeast Anticancer Drug Screen. Data for the rad14 strain (AID 159);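 also: 0% = growth of vehicle-treated control cultures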; details: S. cerevisiae rad14 strain growth inhibition, active compounds read high
In short: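 Readout: yeast growth inhibition, referenced to vehicle-only cultures. Strain bears a defined alteration in DNA damage repair.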

[7] = NCI Yeast Anticancer Drug Screen. Data for the sgs1 mgt1 strain (AID 161);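 also: 0% = growth of cultures given vehicle only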; details: S. cerevisiae sgs1 mgt1 strain, active compounds read high
In short: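 Test agents were incubated with a DNA-repair-mutant yeast strain. Growth was then read and compared against vehicle-treated controls.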

[8] = NCI Yeast Anticancer Drug Screen. Data for the CLN2oe strain (AID 163);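 also: 0% = growth of vehicle-only control cultures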; details: S. cerevisiae CLN2oe strain, active compounds read high
In short: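 Inhibition relative to vehicle-treated yeast is reported. Cells: strain with genetic alteration in cell-cycle control, grown with compound.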

[9] = NCI Yeast Anticancer Drug Screen. Data for the cln2 rad14 strain (AID 165);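 also: 0% = growth equal to vehicle treated cultures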; details: S. cerevisiae cln2 rad14 strain, active compounds read high
In short: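 Each compound was tested on cln2 rad14 yeast. Inhibition of growth was calculated against vehicle-exposed controls.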

[10] = NCI Yeast Anticancer Drug Screen. Data for the bub3 strain (AID 167); details: S. cerevisiae bub3 mutant strain, active compounds read high
In short: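 Part of a panel of yeast mutants defective in DNA damage repair or cell cycle regulation. Each strain is grown with compound, and inhibition is calculated relative to solvent-treated cultures.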

[11] = NCI Yeast Anticancer Drug Screen. Data for the wt2 strain (AID 169);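 also: 0% = growth of vehicle-treated yeast cultures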; details: S. cerevisiae wt2 strain growth inhibition, active compounds read high
In short: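 Inhibition of yeast growth was determined after compound treatment, normalised to controls receiving only vehicle.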

[12] = NCI Yeast Anticancer Drug Screen. Data for the mlh1 rad18 strain (AID 175); details: S. cerevisiae mlh1 rad18 strain growth inhibition, active compounds read high
In short: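 Vehicle-treated cultures served as the reference for growth inhibition in a yeast strain carrying DNA damage repair alterations exposed to each compound.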

[13] = NCI Yeast Anticancer Drug Screen. Data for the rad18 strain (AID 177); details: S. cerevisiae rad18 mutant growth inhibition, active compounds read high
In short: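 Test articles were incubated with altered yeast defective in DNA damage repair. Results are given as inhibition of growth versus vehicle.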

[14] = NCI Yeast Anticancer Drug Screen. Data for the mlh1 strain (AID 171);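 also: 0% = growth of vehicle-treated control cultures of the same strain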; details: S. cerevisiae mlh1 strain growth inhibition, active compounds read high
In short: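 Vehicle-normalised growth inhibition of a repair- or checkpoint-altered yeast strain following compound treatment.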

[15] = NCI Yeast Anticancer Drug Screen. Data for the sgs1 strain (AID 173);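 also: 0% = growth of vehicle-only control cultures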; details: S. cerevisiae sgs1 mutant, active compounds read high
In short: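 Screen format: yeast with repair or checkpoint alterations, compound exposure, growth read relative to vehicle.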

[16] = at 5.0 µM (retest, dose inferred, filed as 0.5)
[17] = at 50.0 µM (retest, dose inferred, filed as 5.0)

Measured: growth inhibition

c1ccc(C2=NNC3c4ccccc4-c4ccccc4N3C2)cc1 (stereo unspecified)
active: [4]; at 50.0 µM 84.9% | [4]; at 100.0 µM 92%
inactive: [1]; at 1.2 µM -4% | [1]; at 3.7 µM -5% | [1]; at 11.0 µM -3% | [1]; at 33.0 µM 0% | [1]; at 100.0 µM 10% | [2]; at 1.2 µM -2% | [2]; at 3.7 µM 1% | [2]; at 11.0 µM 5% | [2]; at 33.0 µM 27% | [2]; at 100.0 µM 35% | [3]; at 1.2 µM -1% | [3]; at 3.7 µM 8% | [3]; at 11.0 µM -4% | [3]; at 33.0 µM -2% | [3]; at 100.0 µM 47% | [4]; at 1.2 µM 0% | [4]; at 3.7 µM 9% | [4]; [16] 16% | [4]; at 11.0 µM 11% | [4]; at 33.0 µM 33% | [4]; [17] 67% | [5]; at 1.2 µM 1% | [5]; at 3.7 µM 2% | [5]; [16] 6% | [5]; at 11.0 µM 3% | [5]; at 33.0 µM 5% | [5]; [17] 7% | [5]; at 50.0 µM 12.4% | [5]; at 100.0 µM 43% | [6]; at 1.2 µM -5% | [6]; at 3.7 µM -11% | [6]; at 11.0 µM 0% | [6]; at 33.0 µM 8% | [6]; at 100.0 µM 26% | [7]; [16] 6% | [7]; [17] 35% | [7]; at 50.0 µM 1.35% | [8]; at 1.2 µM 0% | [8]; at 3.7 µM -5% | [8]; at 11.0 µM -3% | [8]; at 33.0 µM 1% | [8]; at 100.0 µM 8% | [9]; [16] -122% | [9]; [17] 38% | [9]; at 50.0 µM 19.5% | [10]; at 1.2 µM 2% | [10]; at 3.7 µM -14% | [10]; [16] 1% | [10]; at 11.0 µM 5% | [10]; at 33.0 µM 11% | [10]; [17] 55% | [10]; at 50.0 µM 41% | [10]; at 100.0 µM 42% | [11]; at 1.2 µM -6% | [11]; at 3.7 µM -5% | [11]; at 11.0 µM -6% | [11]; at 33.0 µM 1% | [11]; at 100.0 µM 68% | [12]; [16] 11% | [12]; [17] 50% | [12]; at 50.0 µM 34% | [13]; at 1.2 µM 0% | [13]; at 3.7 µM 0% | [13]; at 11.0 µM -2% | [13]; at 33.0 µM 7% | [13]; at 100.0 µM 55%

CC1=NN(C(=O)CC(=O)N(C(=O)c2ccccc2)c2ccc(Cl)cc2)C(=O)C1N=Nc1ccc([N+](=O)[O-])cc1 (stereo unspecified)
inactive: [1]; at 1.2 µM -43% | [1]; at 3.7 µM -1% | [1]; at 11.0 µM 10% | [1]; at 33.0 µM 26% | [1]; at 100.0 µM 37% | [2]; at 1.2 µM 6% | [2]; at 3.7 µM 26% | [2]; at 11.0 µM 39% | [2]; at 33.0 µM 41% | [2]; at 100.0 µM 32% | [3]; at 1.2 µM 0% | [3]; at 3.7 µM 7% | [3]; at 11.0 µM 35% | [3]; at 33.0 µM 62% | [4]; at 1.2 µM -3% | [4]; at 3.7 µM 8% | [4]; [16] 41% | [4]; at 11.0 µM 50% | [5]; at 1.2 µM -3% | [5]; at 3.7 µM 8% | [5]; [16] 8% | [5]; at 11.0 µM 41% | [5]; at 33.0 µM 67% | [5]; [17] 56% | [5]; at 100.0 µM 68% | [6]; at 1.2 µM -1% | [6]; at 3.7 µM 7% | [6]; at 11.0 µM 23% | [6]; at 33.0 µM 44% | [6]; at 100.0 µM 53% | [7]; [16] -1% | [7]; [17] 49% | [8]; at 1.2 µM -11% | [8]; at 3.7 µM 6% | [8]; at 11.0 µM 48% | [9]; [16] 63% | [9]; [17] 66% | [9]; at 50.0 µM 55.8% | [10]; at 1.2 µM -5% | [10]; at 3.7 µM -6% | [10]; [16] 4% | [10]; at 11.0 µM 30% | [10]; at 33.0 µM 63% | [10]; [17] 67% | [14]; at 1.2 µM 0% | [14]; at 3.7 µM 8% | [14]; at 11.0 µM 36% | [14]; at 33.0 µM 59% | [14]; at 100.0 µM 69% | [15]; at 1.2 µM 0% | [15]; at 3.7 µM 14% | [15]; at 11.0 µM 46% | [15]; at 33.0 µM 68% | [15]; at 100.0 µM 69% | [12]; [16] 24% | [13]; at 1.2 µM 4% | [13]; at 3.7 µM 11% | [13]; at 11.0 µM 62%
active: [3]; at 100.0 µM 71% | [4]; at 33.0 µM 74% | [4]; [17] 89% | [4]; at 50.0 µM 84.5% | [4]; at 100.0 µM 74% | [5]; at 50.0 µM 83.6% | [7]; at 50.0 µM 77.7% | [8]; at 33.0 µM 75% | [8]; at 100.0 µM 77% | [10]; at 50.0 µM 85% | [10]; at 100.0 µM 71% | [12]; [17] 75% | [12]; at 50.0 µM 81% | [13]; at 33.0 µM 85% | [13]; at 100.0 µM 84%

From PubChem BioAssay (NCI)
